# Source: the supplement of paper PMC8728848
# Many of the other results were omitted from the sample, so the strongest signals are more common in it than they were.
# B1: Pbx1 (Cryptococcus neoformans) (protein)
# chain: ATTKCLVSGDQDSINNALALGGEGTTVTLCPGSVHRLNSSIIFTAPSQTLTTLGNPKDRNRAMLVVDGEDLACAIRADCKQCSHAMIRSLVIDGNRPQLLRIPKGDALIEVGNAESQTVRDCKLYEPRGWSALHFREGDERQCRFGHIVDNEIGPCGEEWDDEYDSMDETKPLWGNPRADGISLACKDSIVERNVVYDATDGAIVLFGSAGSTVKNNHVYARTRVILGGINLVDYEPWDGDYTNVKVHHNHLYALGRYFKVGIVIGPASWSDDTESVVHSASVTDNEFSGGYWGYGIVVASAKNFEVLRNKVIWDGEQGVARFSGVPGSRCPKAPENGKPTAFLINRGSAKGIFQDDFVNGEVQHIICLNPDQDPPYKPWRFRDSPEAIAAKQAENPTANSAFDSRIAEALVSYQMSLLNSMDAMTQKVEHLTNPIVDDALPFVHEHERAEADKKARQEASRKEKESGNKDVDMLNVKVEELEKSGRRLKKALDGLKSDFEGLSGRLKKSADENKPIIETIFVTSQNLLLGATSQQN
# Tests used:
# Experiment in all cases: glycan array binding signal (z-score within array); higher = stronger binding
# Settings in all cases: glycan notation: IUPAC condensed, linker removed
# [1] = biological target: Fuc(a1-2)Gal(b1-3)[Fuc(a1-4)]GlcNAc(b1-2)Man(a1-3)[Fuc(a1-2)Gal(b1-3)[Fuc(a1-4)]GlcNAc(b1-2)Man(a1-3)]Man(b1-4)GlcNAc(b1-4)GlcNAc
# Outline: (§1)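 Arrays were curated from the Consortium for Functional Glycomics database, 3228 in total, and kept only where the protein sequence was available. Binding is expressed as a within-array Z-score. This score was averaged across arrays of the same protein sequence at different concentrations or buffers and across linkers, and negative values can be read as non-binding.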
# [2] = biological target: Fuc(a1-2)Gal(b1-4)GlcNAc(b1-2)Man
# Outline: as §1
# [3] = biological target: Fuc(a1-2)[Gal(a1-3)]Gal(b1-4)GlcNAc(b1-2)Man
# Outline: as §1
# [4] = biological target: Fuc(a1-2)[Gal(a1-4)]Gal(b1-4)GlcNAc
# Outline: as §1
# [5] = biological target: Fuc(a1-2)[GalNAc(a1-3)]Gal(b1-4)GlcNAc(b1-6)GalNAc
# Outline: as §1
# [6] = biological target: Fuc(a1-3)[Gal(b1-4)]GlcNAc(b1-6)GalNAc
# Outline: as §1
# [7] = biological target: Gal(a1-3)Gal(b1-3)GlcNAc(b1-2)Man
# Outline: as §1
# [8] = biological target: Gal(a1-4)Gal(b1-3)GlcNAc(b1-2)Man(a1-3)[Gal(a1-4)Gal(b1-3)GlcNAc(b1-2)Man(a1-6)]Man(b1-4)GlcNAc(b1-4)GlcNAc
# Outline: as §1
# [9] = biological target: Gal(b1-3)GlcNAc(a1-3)Gal(b1-4)GlcNAc
# Outline: as §1
# [10] = biological target: Gal(b1-3)GlcNAc(b1-2)Man(a1-3)[GlcNAc(b1-4)][Gal(b1-3)GlcNAc(b1-2)Man(a1-6)]Man(b1-4)GlcNAc(b1-4)GlcNAc
# Outline: as §1
# [11] = biological target: Gal(b1-3)GlcNAc(b1-3)Gal(b1-4)Glc
# Outline: as §1
# [12] = biological target: Gal(b1-3)GlcNAc(b1-3)Gal(b1-4)GlcNAc(b1-3)Gal(b1-4)GlcNAc(b1-2)[Gal(b1-3)GlcNAc(b1-3)Gal(b1-4)GlcNAc(b1-3)Gal(b1-4)GlcNAc(b1-6)]Man(a1-6)[Gal(b1-3)GlcNAc(b1-3)Gal(b1-4)GlcNAc(b1-3)Gal(b1-4)GlcNAc(b1-2)Man(a1-3)]Man(b1-4)GlcNAc(b1-4)[Fuc(a1-6)]GlcNAc
# Outline: as §1
# [13] = biological target: Gal(b1-4)GlcNAc(b1-2)Man(a1-3)Man(b1-4)GlcNAc(b1-4)GlcNAc
# Outline: as §1
# [14] = biological target: Gal(b1-4)GlcNAc(b1-2)[Gal(b1-4)GlcNAc(b1-4)]Man(a1-3)[Gal(b1-4)GlcNAc(b1-2)[Gal(b1-4)GlcNAc(b1-6)]Man(a1-6)]Man(b1-4)GlcNAc(b1-4)GlcNAc
# Outline: as §1
# [15] = biological target: Gal(b1-4)GlcNAc(b1-3)Gal(b1-4)GlcNAc(b1-2)Man(a1-3)[Gal(b1-4)GlcNAc(b1-3)Gal(b1-4)GlcNAc(b1-2)Man(a1-6)]Man(b1-4)GlcNAc(b1-4)GlcNAc
# Outline: as §1
# [16] = biological target: Gal(b1-4)GlcNAc(b1-3)Gal(b1-4)GlcNAc(b1-3)Gal(b1-4)GlcNAc(b1-2)Man(a1-3)[Gal(b1-4)GlcNAc(b1-3)Gal(b1-4)GlcNAc(b1-3)Gal(b1-4)GlcNAc(b1-2)Man(a1-6)]Man(b1-4)GlcNAc(b1-4)GlcNAc
# Outline: as §1
# [17] = biological target: Gal(b1-4)GlcNAc(b1-3)Gal(b1-4)GlcNAc(b1-3)Gal(b1-4)GlcNAc(b1-3)Gal(b1-4)GlcNAc(b1-3)Gal(b1-4)GlcNAc(b1-2)Man(a1-3)[Gal(b1-4)GlcNAc(b1-3)Gal(b1-4)GlcNAc(b1-3)Gal(b1-4)GlcNAc(b1-3)Gal(b1-4)GlcNAc(b1-3)Gal(b1-4)GlcNAc(b1-2)Man(a1-6)]Man(b1-4)GlcNAc(b1-4)[Fuc(a1-6)]GlcNAc
# Outline: as §1
# [18] = biological target: Gal(b1-4)GlcNAc(b1-3)Gal(b1-4)GlcNAc(b1-3)Gal(b1-4)GlcNAc(b1-3)Gal(b1-4)GlcNAc(b1-3)Gal(b1-4)GlcNAc(b1-2)[Gal(b1-4)GlcNAc(b1-3)Gal(b1-4)GlcNAc(b1-3)Gal(b1-4)GlcNAc(b1-3)Gal(b1-4)GlcNAc(b1-3)Gal(b1-4)GlcNAc(b1-6)]Man(a1-6)[Gal(b1-4)GlcNAc(b1-3)Gal(b1-4)GlcNAc(b1-3)Gal(b1-4)GlcNAc(b1-3)Gal(b1-4)GlcNAc(b1-3)Gal(b1-4)GlcNAc(b1-2)Man(a1-3)]Man(b1-4)GlcNAc(b1-4)[Fuc(a1-6)]GlcNAc
# Outline: as §1
# [19] = biological target: Gal(b1-4)GlcNAc(b1-3)Gal(b1-4)GlcNAc(b1-3)Gal(b1-4)GlcNAc(b1-3)Gal(b1-4)GlcNAc(b1-3)Gal(b1-4)GlcNAc(b1-3)Gal(b1-4)GlcNAc(b1-2)Man(a1-3)[Gal(b1-4)GlcNAc(b1-3)Gal(b1-4)GlcNAc(b1-3)Gal(b1-4)GlcNAc(b1-3)Gal(b1-4)GlcNAc(b1-3)Gal(b1-4)GlcNAc(b1-3)Gal(b1-4)GlcNAc(b1-2)Man(a1-6)]Man(b1-4)GlcNAc(b1-4)GlcNAc
# Outline: as §1
# [20] = biological target: Gal(b1-4)GlcNAc(b1-3)Gal(b1-4)GlcNAc(b1-6)[Gal(b1-3)]GalNAc
# Outline: as §1
# Gal(b1-6)Gal = biological target: Gal(b1-6)Gal
# Outline: as §1
# Gal4S6S(b1-4)GlcNAc = biological target: Gal4S6S(b1-4)GlcNAc
# Outline: as §1
# Gal6S(b1-3)GlcNAc = biological target: Gal6S(b1-3)GlcNAc
# Outline: as §1
# [21] = biological target: GalNAc3S(b1-4)[Fuc(a1-3)]GlcNAc
# Outline: as §1
# Glc(a1-4)Glc = biological target: Glc(a1-4)Glc
# Outline: as §1
# [22] = biological target: Glc(a1-4)Glc(a1-4)Glc(a1-4)Glc
# Outline: as §1
# GlcA(b1-3)GlcNAc = biological target: GlcA(b1-3)GlcNAc
# Outline: as §1
# [23] = biological target: GlcNAc(a1-3)Gal(b1-4)GlcNAc
# Outline: as §1
# [24] = biological target: GlcNAc(b1-2)[GlcNAc(b1-6)]Man(a1-6)[GlcNAc(b1-2)Man(a1-3)]Man(b1-4)GlcNAc(b1-4)[Fuc(a1-6)]GlcNAc
# Outline: as §1
# [25] = biological target: GlcNAc(b1-2)[GlcNAc(b1-6)]Man(a1-6)[GlcNAc(b1-4)][GlcNAc(b1-2)Man(a1-3)]Man(b1-4)GlcNAc(b1-4)GlcNAc
# Outline: as §1
# GlcNAc(b1-3)Gal = biological target: GlcNAc(b1-3)Gal
# Outline: as §1
# [26] = biological target: GlcNAc(b1-3)[GlcNAc(b1-6)]GalNAc
# Outline: as §1
# [27] = biological target: GlcNAc(b1-4)GlcNAc(b1-4)GlcNAc
# Outline: as §1
# [28] = biological target: GlcNAc(b1-4)GlcNAc(b1-4)GlcNAc(b1-4)GlcNAc(b1-4)GlcNAc
# Outline: as §1
# [29] = biological target: GlcNAc(b1-6)Gal(b1-4)GlcNAc
# Outline: as §1
# GlcNAc(b1-6)GalNAc = biological target: GlcNAc(b1-6)GalNAc
# Outline: as §1
# MurNAc(b1-4)GlcNAc = biological target: MurNAc(b1-4)GlcNAc
# Outline: as §1
# [30] = biological target: Neu5Ac(a2-3)Gal(b1-3)GlcNAc(b1-2)Man(a1-3)[Neu5Ac(a2-3)Gal(b1-3)GlcNAc(b1-2)Man(a1-6)]Man(b1-4)GlcNAc(b1-4)GlcNAc
# Outline: as §1
# [31] = biological target: Neu5Ac(a2-3)Gal(b1-3)GlcNAc6S
# Outline: as §1
# [32] = biological target: Neu5Ac(a2-3)Gal(b1-3)]Neu5Ac(a2-3)Gal(b1-4)]GlcNAc
# Outline: as §1
# [33] = biological target: Neu5Ac(a2-3)Gal(b1-4)[Fuc(a1-3)]GlcNAc(b1-3)Gal(b1-4)GlcNAc
# Outline: as §1
# [34] = biological target: Neu5Ac(a2-3)Gal(b1-4)[Fuc(a1-3)]GlcNAc(b1-6)[Gal(b1-3)]GalNAc
# Outline: as §1
# [35] = biological target: Neu5Ac(a2-3)Gal(b1-4)[Fuc(a1-3)]GlcNAc(b1-6)[Neu5Ac(a2-3)Gal(b1-3)]GalNAc
# Outline: as §1
# [36] = biological target: Neu5Ac(a2-6)Gal(b1-4)GlcNAc(b1-2)[Neu5Ac(a2-6)Gal(b1-4)GlcNAc(b1-4)]Man(a1-3)[GlcNAc(b1-4)][Neu5Ac(a2-6)Gal(b1-4)GlcNAc(b1-2)[Neu5Ac(a2-6)Gal(b1-4)GlcNAc(b1-6)]Man(a1-6)]Man(b1-4)GlcNAc(b1-4)GlcNAc
# Outline: as §1
# [37] = biological target: Neu5Ac(a2-6)Gal(b1-4)GlcNAc(b1-2)[Neu5Ac(a2-6)Gal(b1-4)GlcNAc(b1-6)]Man(a1-6)[Neu5Ac(a2-6)Gal(b1-4)GlcNAc(b1-2)Man(a1-3)][GlcNAc(b1-4)]Man(b1-4)GlcNAc(b1-4)GlcNAc
# Outline: as §1
# Neu5Ac(b2-6)GalNAc = biological target: Neu5Ac(b2-6)GalNAc
# Outline: as §1
# [38] = biological target: Neu5Gc(a2-3)Gal(b1-3)GlcNAc
# Outline: as §1
# [39] = biological target: Neu5Gc(a2-8)Neu5Ac(a2-3)Gal(b1-4)GlcNAc
# Outline: as §1
binder,measurement,setting,value
B1,glycan array binding signal (z-score),[1],2.82
same,glycan array binding signal (z-score),[2],-0.654
same,glycan array binding signal (z-score),[3],-0.203
same,glycan array binding signal (z-score),[4],0.002
same,glycan array binding signal (z-score),[5],0.252
same,glycan array binding signal (z-score),[6],2.34
same,glycan array binding signal (z-score),[7],1.04
same,glycan array binding signal (z-score),[8],2.14
same,glycan array binding signal (z-score),[9],-0.304
same,glycan array binding signal (z-score),[10],0.415
same,glycan array binding signal (z-score),[11],-0.533
same,glycan array binding signal (z-score),[12],15
same,glycan array binding signal (z-score),[13],-0.195
same,glycan array binding signal (z-score),[14],0.072
same,glycan array binding signal (z-score),[15],2.91
same,glycan array binding signal (z-score),[16],2.41
same,glycan array binding signal (z-score),[17],5.6
same,glycan array binding signal (z-score),[18],4.38
same,glycan array binding signal (z-score),[19],1.03
same,glycan array binding signal (z-score),[20],2.33
same,glycan array binding signal (z-score),Gal(b1-6)Gal,-0.233
same,glycan array binding signal (z-score),Gal4S6S(b1-4)GlcNAc,-0.366
same,glycan array binding signal (z-score),Gal6S(b1-3)GlcNAc,0.304
same,glycan array binding signal (z-score),[21],0.766
same,glycan array binding signal (z-score),Glc(a1-4)Glc,0.352
same,glycan array binding signal (z-score),[22],-0.56
same,glycan array binding signal (z-score),GlcA(b1-3)GlcNAc,0.759
same,glycan array binding signal (z-score),[23],0.052
same,glycan array binding signal (z-score),[24],-0.137
same,glycan array binding signal (z-score),[25],-0.848
same,glycan array binding signal (z-score),GlcNAc(b1-3)Gal,-0.639
same,glycan array binding signal (z-score),[26],-0.235
same,glycan array binding signal (z-score),[27],-0.565
same,glycan array binding signal (z-score),[28],-0.631
same,glycan array binding signal (z-score),[29],-0.045
same,glycan array binding signal (z-score),GlcNAc(b1-6)GalNAc,-0.262
same,glycan array binding signal (z-score),MurNAc(b1-4)GlcNAc,5.14
same,glycan array binding signal (z-score),[30],0.345
same,glycan array binding signal (z-score),[31],-0.618
same,glycan array binding signal (z-score),[32],-1.05
same,glycan array binding signal (z-score),[33],0.071
same,glycan array binding signal (z-score),[34],3.7
same,glycan array binding signal (z-score),[35],0.371
same,glycan array binding signal (z-score),[36],2.36
same,glycan array binding signal (z-score),[37],-0.36
same,glycan array binding signal (z-score),Neu5Ac(b2-6)GalNAc,-0.769
same,glycan array binding signal (z-score),[38],-0.531
same,glycan array binding signal (z-score),[39],-0.771
